High-throughput results (PubChem)
A340 absorber: compound absorbs light at 340 nm | compound absorbance at 340 nm, fold over control | fold change at 10 µM | 65,000 tested, under 10 active;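 active = at 10 µM dose, initial 340 nm absorbance at least 2 fold that of control wells; inactive = change under 2 fold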;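 note: initial absorbance extrapolated from kinetic A340 decline of NADH oxidation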
MK inhibit: S. pneumoniae mevalonate kinase inhibition. AID 555. purified MK, PK/LDH-coupled NADH absorbance 340 nm. inhibition, % at 10 µM. actives 0.48% (n = 65,000);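 active = ranked among the strongest by inhibition in the single 10 µM screen, a fixed top-ranked set picked for dose follow-up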
Spn DPM-DC inh: blocks S. pneumoniae diphosphomevalonate decarboxylase; purified DPM-DC, PK/LDH coupled NADH fluorescence; calls only at 10 µM; actives 0.49% (n = 65,000);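 active = the 320 compounds with the highest percent inhibition in the single-dose primary screen, excluding strongly autofluorescent ones, cut at about 32% in these data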;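 note: kinetic rate of NADH fluorescence loss reporting ADP formed by the decarboxylase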
NADH coupling: inhibition of NAD/NADH coupling enzymes, library profiling; coupled PK/LDH NADH assays, four targets; IC50, µM (titrated, usually from 10 µM); actives 0.02% (n = 65,000); AID 774;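 active = single-dose screening hits from any of four coupled enzyme assays that gave an IC50 when retested across doses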;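 note: the DPM-DC format reads NADH fluorescence rather than 340 nm absorbance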
Autofluor 339: intrinsic fluorescence of library compounds, ex339/em460 – biochemical, MLSMR library, data from DPM-DC assay, artefact control, profiling panel; fluorescence fold increase at 10 µM; compound autofluorescence, ex339/em460 nm, NADH buffer; stronger effect = higher value; 1 = no-compound wells, NADH background; actives 5.5% (n = 65,000);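 active = at 10 µM, mean starting fluorescence two-fold or more over control wells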;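 note: signal is the first read of a kinetic run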
PMK inhibit: inhibitors of Streptococcus pneumoniae phosphomevalonate kinase; purified PMK, PK/LDH-coupled NADH absorbance 340 nm; inhibition, % at 10 µM; actives 0.49% (n = 65,000);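 active = top-ranked compounds by inhibition in the single 10 µM screen, taking a fixed number of the strongest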
Large screens that a line does not name were inactive; [ ] = dose if it differs, or a comment. Most compounds without a hit are left out; they make up all but 6.8% or so of the library.

COC(=O)c1[nH]c2cccc(OC)c2c1NC(=O)CCN1CCN(c2ccccc2F)CC1	Autofluor 339 3.15
CCC(=O)Nc1cc2nn(-c3ccc(OC)cc3)nc2cc1C	Autofluor 339 3.77 (not shown: Spn DPM-DC inh)
Cn1c2ccccc2c2c(C(=O)N3CCN(c4ccccn4)CC3)cn(C3CCCC3)c(=O)c21	none
CCCn1c(Nc2nc3ccccc3n2C)nc2ccccc21	Autofluor 339 2.1
CC1(C)Cc2nc3oc4c(NCc5ccccc5)ncnc4c3cc2CO1	Autofluor 339 3.76 (not shown: Spn DPM-DC inh)
O=C(CN1CCC(C(=O)c2ccc(Cl)cc2)CC1)Nc1ccc2c(c1)OCCO2	none
CCOCCCNc1ncnc2c1[nH]c1ccccc12	none
COCC(=O)N(c1ccc(C(C)C)cc1)C1C=CS(=O)(=O)C1 (stereo not given)	none
COC(=O)C1=C(C)N(c2ccc(Cl)c(Cl)c2)C(=O)C1	none
CCN1CCN(Cc2ccc(NC(=O)Nc3ccc(SC)cc3)cc2)CC1	none
FC(F)(F)c1nc2nncn2c2c1CCCCC2	none
CC(=O)C(Sc1nc(-c2ccc(F)cc2)nc2c1c(=O)n(C)c(=O)n2C)C(C)=O	none
COc1cc(-c2nc(S(=O)(=O)c3ccc(C)cc3)c(N(C)C)o2)cc(OC)c1OC	none
Cn1cnnc1SCC(=O)n1c2ccccc2c2ccccc21	MK inhibit 67.0, PMK inhibit 42.0
CC(C)NCC(O)Cn1c2c(c3ccccc31)CCc1c-2cnn1-c1ccccc1 (stereo not given)	Autofluor 339 3.9 (not shown: Spn DPM-DC inh)
O=C(c1ccccc1)c1nnc(-c2ccccc2F)o1	none
CC(=O)c1cc2c(cc1NC(=O)CSc1nnc(C)s1)OCO2	Autofluor 339 2
N#Cc1nc(-c2ccc(OCc3ccccc3)cc2)oc1NCc1ccco1	Autofluor 339 2.4
CCOC(=O)c1sc(C)c(C(N)=O)c1NC1=NCCCCC1	Autofluor 339 2
CCn1nc(C(=O)N2CCN(Cc3ccc4c(c3)OCO4)CC2)c2ccccc2c1=O	none
CC(C)c1ccc(-c2nc(N3CCOCC3)[nH]c(=O)c2C#N)cc1	none
CC(C)CNC(=O)COc1ccc2c3c(c(=O)oc2c1)CCC3	Spn DPM-DC inh active, Autofluor 339 2
N#Cc1c(-c2ccco2)cc(-c2ccccn2)nc1N	Autofluor 339 3.7 (not shown: Spn DPM-DC inh)
O=C(Nc1c(C(=O)Nc2cccc(F)c2)oc2ccccc12)c1ccc2c(c1)OCO2	Autofluor 339 5 (not shown: Spn DPM-DC inh)
COc1ccc(CN(C#N)c2nc(SC)nc(N(C)C)n2)cc1	none
Cn1c(C(=O)N2CCc3ccccc32)cc2c(=O)n3ccccc3nc21	none
Cc1ccc(S(=O)(=O)NC(=O)c2cc(C)n(CCCn3ccnc3)c2C)cc1	none
Cc1nc2ccccn2c1/C(O)=C1\C(=O)C(=O)N(CCCn2ccnc2)C1c1ccncc1 (stereo not given)	none
CCCc1nc2oc3c(NCCOCCO)ncnc3c2c2c1COC(C)(C)C2	Autofluor 339 3.56 (not shown: Spn DPM-DC inh)
C=CCn1c(NC(=O)c2ccc(Br)o2)c(C(=O)OCC)sc1=S	none
COc1ccc(NC(=O)CN2c3cccc4cccc(c34)S2(=O)=O)cc1	Autofluor 339 2.33
CCCCc1cc(=O)oc2cc(C)cc(OCC(=O)O)c12	Autofluor 339 3.82 (not shown: Spn DPM-DC inh)
CNc1oc(-c2cccc3ccccc23)nc1C#N	Autofluor 339 3.7 (not shown: Spn DPM-DC inh)
O=c1cc(O)c2c(=O)n3c4c(cccc4c2o1)CCC3	none
CC(=O)C1=C(C)NC(=O)NC1c1cc(Br)ccc1OCC(N)=O (stereo not given)	none
Cc1c2cccn2cc[n+]1C	Autofluor 339 3.76 (not shown: Spn DPM-DC inh)
CC(C)Cc1nc(N2CCCCC2)c(C#N)c2c1CCC2	none
CCCc1cc(C(=O)Nc2sc(C)c(C)c2C(=O)OCC)no1	Autofluor 339 2.4 (not shown: Spn DPM-DC inh)
Cc1ccc(C2Nc3ccccc3-c3nc4ccccc4n32)o1 (stereo not given)	Autofluor 339 2.5 (not shown: Spn DPM-DC inh)
CCOC(=O)C1=C(N)OC2=C(C(=O)CCC2)C1c1ccc(C)s1 (stereo not given)	PMK inhibit 37.0
CC(=O)Oc1cc2oc(=O)c3c(c2cc1Cl)CCC3	Autofluor 339 4.92 (not shown: Spn DPM-DC inh)
Cc1cc(NC(=O)CN2CCc3ccccc3C2)nc2c1c(=O)oc1ccccc12	none
COc1ccc(OC)c(N/C(=N\c2nc(C)cc(C)n2)NC(=O)c2ccco2)c1	none
CCOC(=O)N1CCN(C(=O)c2cc3c(=O)[nH]c4ccccc4c3s2)CC1	Autofluor 339 3.7 (not shown: Spn DPM-DC inh)
CCNC(=O)NC(=O)COC(=O)c1ccccc1SCC(=O)NC(=O)NCC	Autofluor 339 2.1 (not shown: Spn DPM-DC inh)
CCC(Oc1ccccc1)C(=O)Nc1ccccn1 (stereo not given)	none
O=C(c1cc(-c2ccncc2)nc2ccccc12)N1CCN(c2ccc(N3CCOCC3)nn2)CC1	none
Cc1cc(C)c2c(n1)nn1c(NCCCn3ccnc3)cc(C)nc21	Autofluor 339 3.91 (not shown: Spn DPM-DC inh)
CN(C)CCCNc1cc(Cl)c(S(=O)(=O)N2CCCCC2)cc1C(=O)O	none
COCCCn1c(CCC(=O)O)ccc1-c1cccs1	Autofluor 339 3.95 (not shown: Spn DPM-DC inh)
CCOC(=O)CNc1c(-c2ccc(O)cc2)nc2ccc(Cl)cn12	none
O=C(Nc1nnc(-c2ccccc2)o1)c1nc2ccccc2s1	Autofluor 339 2.2 (not shown: Spn DPM-DC inh)
Cc1ccc(S(=O)(=O)N2CCN(c3nc(C)c4c(c3C#N)CC(C)(C)OC4)CC2)cc1	none
COc1ccc(OCC(=O)N2CCN(c3nnc(-c4ccccc4)c4ccccc34)CC2)cc1	PMK inhibit 26
COc1cccc(-c2nn(C)c3sc(C(=O)NCc4ccccn4)cc23)c1	Autofluor 339 4.91 (not shown: Spn DPM-DC inh)
CC(=O)Oc1ccc2cc(-c3nc4ccccc4n3C)c(=O)oc2c1	Autofluor 339 2.1 (not shown: Spn DPM-DC inh)
COc1ccc(-c2nc(C#N)c(N3CCN(c4cccc(Cl)c4)CC3)o2)cc1OC	Autofluor 339 2.1
CCOC(=O)N1CCC(NC(=O)c2sc(-n3cccc3)nc2C)CC1	none
C=CCn1c(COc2ccc(Cl)cc2)nnc1SCC(=O)N1CC(=O)Nc2ccccc21	none
CC1CN(c2oc(-c3ccccc3Cl)nc2C#N)CC(C)O1 (stereo not given)	none
CCOC(=O)c1c(NC(=O)OC)sc2c1CCC2	none
CCOC(=O)c1c(NC(=O)c2cccs2)sc(C(=O)N2CCOCC2)c1C	none
COC(=O)c1ccccc1NC(=O)c1cc(-c2cccs2)on1	Autofluor 339 2
CC(C)c1nc2oc3c(NCC4CCCO4)ncnc3c2c2c1CCC2 (stereo not given)	Autofluor 339 2.4
COc1ccc(OC)c(-n2c(N)c(C(=O)NCC3CCCO3)c3nc4ccccc4nc32)c1 (stereo not given)	Autofluor 339 2.1 (not shown: Spn DPM-DC inh)
COC(=O)c1ccccc1NC(=O)c1ccc(-c2ccccc2F)o1	Autofluor 339 2.2 (not shown: Spn DPM-DC inh)
Cn1nnnc1P(=O)(c1ccccc1)c1ccccc1	none
CCc1nnc2sc(-c3ccc(NC(=O)c4ccc5c(c4)OCCO5)cc3)nn12	Autofluor 339 3.88 (not shown: Spn DPM-DC inh)
Nc1cc(S(=O)(=O)C(F)(F)F)ccc1C(=O)O	none
O=c1[nH]c2cc3c(cc2cc1C(c1nnnn1C1CCCC1)N1CCSCC1)OCCO3 (stereo not given)	Autofluor 339 3.22 (not shown: Spn DPM-DC inh)
CCCn1c(CCC(=O)O)ccc1-c1cccs1	none (no result: Spn DPM-DC inh)
COc1cccc(CC(=O)Nc2nccs2)c1	none
CCOC(=O)c1oc2cc(O)ccc2c(=O)c1-c1ccccc1OC	none
Cc1cccn2c(=O)c3cc(C(=O)NCCCn4ccnc4)n(C)c3nc12	Autofluor 339 5 (not shown: Spn DPM-DC inh)
CCOC(=O)c1c(C)n(OCc2ccccc2)c2ccc3nonc3c12	Autofluor 339 2.2 (not shown: Spn DPM-DC inh)
COc1ccc2cc3cc(C(=O)Nc4ccccc4N4CCN(C)CC4)oc3nc2c1	none
